PubChem BioAssay (NCI)
About 83,000 compounds went through this panel and 20% of them were active in at least one assay; those are over-represented in the sample as a whole.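 Compound tested at a single concentration for 48 hours in 96-well plates; a percent growth value below 10 was scored as active.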 Unmarked numbers belong to inactive results. Active and inactive are the calls of the source.

Tests used:
Assay in all cases: NCI-60 one-dose screen, 48 h (100 = growth as untreated, 0 = no growth, -100 = all killed)
Settings in all cases: 10 µM unless noted
NCI-H23 lung = system: NCI-H23 lung
NCI-H226 lung = system: NCI-H226 lung
NCI-H322M lung = system: NCI-H322M lung
HOP-62 NSCLC = system: HOP-62 NSCLC
NCI-H460 lung = system: NCI-H460 lung
HOP-92 NSCLC = system: HOP-92 NSCLC
NCI-H522 lung = system: NCI-H522 lung
A549/ATCC NSCLC = system: A549/ATCC NSCLC
786-0 renal = system: 786-0 renal
COLO 205 colon = system: COLO 205 colon
DU-145 prostate = system: DU-145 prostate
K-562 leukemia = system: K-562 leukemia
MALME-3M melanoma = system: MALME-3M melanoma
MDA-MB-231 breast = system: MDA-MB-231 breast
RXF 393 renal = system: RXF 393 renal
SF-268 CNS = system: SF-268 CNS
SF-295 CNS = system: SF-295 CNS
SF-539 CNS = system: SF-539 CNS
UACC-257 melanoma = system: UACC-257 melanoma
M14 melanoma = system: M14 melanoma

## OC(COc1cccc2ccccc12)CN1CCN(c2ccccc2Cl)CC1 (stereo not given)
NCI-H23 lung
  growth: 80.3%
NCI-H226 lung
  growth: 106%
NCI-H322M lung
  growth: 95.5%
HOP-62 NSCLC
  growth: 88%
NCI-H460 lung
  growth: 91.1%
HOP-92 NSCLC
  growth: 74.5%
NCI-H522 lung
  growth: 98.8%
A549/ATCC NSCLC
  growth: 96.6%
786-0 renal
  growth: 91.4%
COLO 205 colon
  growth: 104%
DU-145 prostate
  growth: 109%
K-562 leukemia
  growth: 99.3%
MALME-3M melanoma
  growth: 108%
MDA-MB-231 breast
  growth: 83.7%
RXF 393 renal
  growth: 158%
SF-268 CNS
  growth: 98.6%
SF-295 CNS
  growth: 86.4%
SF-539 CNS
  growth: 93.2%
UACC-257 melanoma
  growth: -1.88% (active)
M14 melanoma
  growth: 84.7%

## COc1cccc(/C=C2\Oc3cc(OCCN4CCCC4)ccc3C2=O)c1
NCI-H23 lung
  growth: 92.2%
NCI-H226 lung
  growth: 99.2%
NCI-H322M lung
  growth: 92.7%
HOP-62 NSCLC
  growth: 96.3%
NCI-H460 lung
  growth: 93.8%
HOP-92 NSCLC
  growth: 69.6%
NCI-H522 lung
  growth: 94.5%
A549/ATCC NSCLC
  growth: 99%
786-0 renal
  growth: 95.8%
COLO 205 colon
  growth: 93.8%
DU-145 prostate
  growth: 98.5%
K-562 leukemia
  growth: -26.9% (active)
MALME-3M melanoma
  growth: 104%
MDA-MB-231 breast
  growth: 96.3%
RXF 393 renal
  growth: 97.5%
SF-268 CNS
  growth: 91.8%
SF-295 CNS
  growth: 105%
SF-539 CNS
  growth: 88.9%
UACC-257 melanoma
  growth: 111%
M14 melanoma
  growth: 98.7%

## Cc1ccc2c(C(C[N+](=O)[O-])c3ccccc3)c(-c3ccccc3)[nH]c2c1 (stereo not given)
NCI-H23 lung
  growth: 39.4% [9.5 µM]
NCI-H226 lung
  growth: 35.3% [9.5 µM]
NCI-H322M lung
  growth: 41.7% [9.5 µM]
HOP-62 NSCLC
  growth: 20.2% [9.5 µM]
NCI-H460 lung
  growth: 12.2% [9.5 µM]
HOP-92 NSCLC
  growth: 25.8% [9.5 µM]
NCI-H522 lung
  growth: -37.8% [9.5 µM] (active)
A549/ATCC NSCLC
  growth: 28.6% [9.5 µM]
786-0 renal
  growth: 30.8% [9.5 µM]
COLO 205 colon
  growth: 9.02% [9.5 µM] (active)
DU-145 prostate
  growth: 30.3% [9.5 µM]
K-562 leukemia
  growth: 10.9% [9.5 µM]
MALME-3M melanoma
  growth: 44.7% [9.5 µM]
MDA-MB-231 breast
  growth: 37.2% [9.5 µM]
RXF 393 renal
  growth: 5.65% [9.5 µM] (active)
SF-268 CNS
  growth: 35.2% [9.5 µM]
SF-295 CNS
  growth: 9.43% [9.5 µM] (active)
SF-539 CNS
  growth: 8.82% [9.5 µM] (active)
UACC-257 melanoma
  growth: 27.6% [9.5 µM]
M14 melanoma
  growth: 22.3% [9.5 µM]

## O=c1cc(CSc2nnc(SCc3cc(=O)oc4c3ccc3ccccc34)o2)c2ccc3ccccc3c2o1
NCI-H23 lung
  growth: 89.9%
NCI-H226 lung
  growth: 83.6%
NCI-H322M lung
  growth: 93.3%
HOP-62 NSCLC
  growth: 99.2%
NCI-H460 lung
  growth: 104%
HOP-92 NSCLC
  growth: 97.6%
NCI-H522 lung
  growth: 70.1%
A549/ATCC NSCLC
  growth: 89.3%
786-0 renal
  growth: 109%
COLO 205 colon
  growth: 106%
DU-145 prostate
  growth: 109%
K-562 leukemia
  growth: 97.7%
MALME-3M melanoma
  growth: 102%
MDA-MB-231 breast
  growth: 95.8%
RXF 393 renal
  growth: 119%
SF-268 CNS
  growth: 96.7%
SF-295 CNS
  growth: 96.1%
SF-539 CNS
  growth: 101%
UACC-257 melanoma
  growth: 93.6%
M14 melanoma
  growth: 103%

## Fc1ccc(CNc2cccc3[nH]c(C(F)(F)F)nc23)cc1
NCI-H23 lung
  growth: 99.1%
NCI-H226 lung
  growth: 93.1%
NCI-H322M lung
  growth: 104%
HOP-62 NSCLC
  growth: 80.3%
NCI-H460 lung
  growth: 83%
HOP-92 NSCLC
  growth: -9.4% (active)
NCI-H522 lung
  growth: 79.7%
A549/ATCC NSCLC
  growth: 89.2%
786-0 renal
  growth: 110%
COLO 205 colon
  growth: 102%
DU-145 prostate
  growth: 93.5%
K-562 leukemia
  growth: 13%
MALME-3M melanoma
  growth: 103%
MDA-MB-231 breast
  growth: 73.8%
RXF 393 renal
  growth: 99.1%
SF-268 CNS
  growth: 76.9%
SF-295 CNS
  growth: 89.9%
SF-539 CNS
  growth: 97%
UACC-257 melanoma
  growth: 101%
M14 melanoma
  growth: 109%

## CC1=CC(=NN=c2cc(C)n([O-])c(C)c2)C=C(C)[N+]1=O
NCI-H23 lung
  growth: 95.5%
NCI-H226 lung
  growth: 64.2%
NCI-H322M lung
  growth: 114%
HOP-62 NSCLC
  growth: 79.6%
NCI-H460 lung
  growth: 102%
HOP-92 NSCLC
  growth: 93.2%
NCI-H522 lung
  growth: 67.6%
A549/ATCC NSCLC
  growth: 87.4%
786-0 renal
  growth: 79.3%
COLO 205 colon
  growth: 29.8%
DU-145 prostate
  growth: 107%
K-562 leukemia
  growth: 85%
MALME-3M melanoma
  growth: 106%
MDA-MB-231 breast
  growth: 97.7%
RXF 393 renal
  growth: 87.8%
SF-268 CNS
  growth: 106%
SF-295 CNS
  growth: 112%
SF-539 CNS
  growth: 105%
UACC-257 melanoma
  growth: 77.4%
M14 melanoma
  growth: 77.2%

## Cn1cc(-c2nonc2-c2c[nH]c3ccc(F)cc23)c2cccnc21
NCI-H23 lung
  growth: 80.7%
NCI-H226 lung
  growth: 57.3%
NCI-H322M lung
  growth: 88.1%
HOP-62 NSCLC
  growth: 78.9%
NCI-H460 lung
  growth: 93.9%
HOP-92 NSCLC
  growth: 70.6%
NCI-H522 lung
  growth: 70.2%
A549/ATCC NSCLC
  growth: 80.4%
786-0 renal
  growth: 98.1%
COLO 205 colon
  growth: 96.5%
DU-145 prostate
  growth: 96%
K-562 leukemia
  growth: 58%
MALME-3M melanoma
  growth: 93.4%
MDA-MB-231 breast
  growth: 78.4%
RXF 393 renal
  growth: 72.8%
SF-268 CNS
  growth: 78.3%
SF-295 CNS
  growth: 78.9%
SF-539 CNS
  growth: 88.7%
UACC-257 melanoma
  growth: 89.9%
M14 melanoma
  growth: 90.3%
